# Measured values published in the supplement of paper PMC6555819.
# Legend:
# Experiment in all cases: PBM binding z-score (relative to random genomic background probes); higher = stronger binding; sequences stand for … in GC…GCGATTGACAGCGTAGAATGAAGG
# [1] = system: FXR:RXRa (NR concentration 270 nM, RXRa partner concentration 90 nM)
# Outline: (§1)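 Custom Agilent 4×180K protein-binding microarrays carried double-stranded probes. Their 34-nt variable regions held direct-repeat seeds, single-nucleotide variants, half-site ablations and random human genomic background sequences. Arrays were incubated 1 h with ligand-free nuclear receptor dimers in PBS pH 7.4, 2% milk, 0.02% Triton X-100, 1 mM DTT, 0.2 mg/mL BSA and 0.4 mg/ml salmon testes DNA. Antibodies against each partner (one per run) detected binding, and scanned fluorescence was regression-normalized. Binding z-scores use random background probes as reference.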
# [2] = system: LXRa:RXRa (NR concentration 270 nM, RXRa partner concentration 90 nM)
# Outline: as §1
# [3] = system: LXRa homodimer (NR concentration 270 nM)
# Outline: as §1
# [4] = system: LXRb:RXRa (NR concentration 270 nM, RXRa partner concentration 90 nM)
# Outline: as §1
# [5] = system: LXRb homodimer (NR concentration 270 nM)
# Outline: as §1
# [6] = system: PPARa:RXRa (NR concentration 270 nM, RXRa partner concentration 90 nM)
# Outline: as §1
# [7] = system: PPARg:RXRa (NR concentration 180 nM, RXRa partner concentration 90 nM)
# Outline: as §1
# [8] = system: PPARg:RXRa 270nM:90nM, anti-RXR (NR concentration 270 nM, RXRa partner concentration 90 nM)
# Outline: as §1
# [9] = system: PPARg:RXRa 30nM:10nM, anti-RXR (NR concentration 30 nM, RXRa partner concentration 10 nM)
# Outline: as §1
# [10] = system: PPARg:RXRa 90nM:30nM, anti-RXR (NR concentration 90 nM, RXRa partner concentration 30 nM)
# Outline: as §1
# [11] = system: PPARg:RXRa DBDmut IVT, anti-RXR (DBD mutation: RXRa K156A/R161A, NR concentration 270 nM, RXRa partner concentration 90 nM)
# Outline: as §1
# [12] = system: PPARg:RXRa IVT, anti-PPARg (NR concentration 270 nM, RXRa partner concentration 90 nM)
# Outline: as §1
# [13] = system: PPARg DBDmut:RXRa IVT, anti-PPARg (DBD mutation: PPARg1 K132A/R137A, NR concentration 270 nM, RXRa partner concentration 90 nM)
# Outline: as §1
# [14] = system: PPARg DBDmut IVT, anti-PPARg (DBD mutation: PPARg1 K132A/R137A, NR concentration 270 nM)
# Outline: as §1
# [15] = system: PPARg homodimer (NR concentration 180 nM)
# Outline: as §1
# [16] = system: PXR:RXRa (NR concentration 270 nM, RXRa partner concentration 90 nM)
# Outline: as §1
# [17] = system: PXR homodimer (NR concentration 270 nM)
# Outline: as §1
# [18] = system: RARa:RXR (NR concentration 270 nM, RXRa partner concentration 90 nM)
# Outline: as §1
# [19] = system: RARa homodimer (NR concentration 270 nM)
# Outline: as §1
# [20] = system: RARb:RXRa (NR concentration 270 nM, RXRa partner concentration 90 nM)
# Outline: as §1
Sequence,PBM binding z-score [1],PBM binding z-score [2],PBM binding z-score [3],PBM binding z-score [4],PBM binding z-score [5],PBM binding z-score [6],PBM binding z-score [7],PBM binding z-score [8],PBM binding z-score [9],PBM binding z-score [10],PBM binding z-score [11],PBM binding z-score [12],PBM binding z-score [13],PBM binding z-score [14],PBM binding z-score [15],PBM binding z-score [16],PBM binding z-score [17],PBM binding z-score [18],PBM binding z-score [19],PBM binding z-score [20]
ATCTCTAGGTAAGACTCAGTTCAGTGACGAACGC,0.592,0.636,0.724,0.467,0.883,0.279,0.47,0.379,0.0999,0.176,2.2,1.36,0.803,0.863,0.854,1.11,2.01,0.642,1.18,0.528
TCTAGTTGGTCAAAGGTCACACGCTCGAAATGCG,6.24,5.77,4.22,5.45,1.94,6.6,12,10.1,12.1,11.5,3.58,6.36,0.719,1.69,5.16,6,2.22,7.76,3.91,4.97
GCAGACAGGTGTAACGCAGGTAACTCAGGGTGGC,-0.697,-0.644,-1.09,-0.823,-1.61,-0.721,0.351,-0.525,-0.773,-0.582,-0.561,-0.366,-0.91,-1.52,-1.12,-0.578,-1.01,-0.502,-1.69,-0.603
AGTCAATGTTCATCTAGGTAACGTAAGATATGCT,-0.0895,-0.35,-0.229,-0.0742,-0.311,0.296,0.881,-0.0872,-0.0799,-0.00272,0.56,1.85,1.15,0.949,-0.656,-0.196,0.00127,-0.13,0.181,0.152
GGAACGAGAGCAAAGTTGATAGCATCTGTCGACG,-0.381,-0.564,-0.809,-0.767,-1.1,2.02,3.1,4.59,3.13,5.43,0.164,0.909,-1.31,-0.755,-0.156,-0.47,-0.418,-0.331,-1.16,-0.296
GCTTACGGGTCAAAGGTTGTAGCATGAATAGAAT,7.18,4.99,0.175,4.72,0.259,6.6,9.83,8.57,7.45,9.31,5.13,5.38,0.728,1,3.02,5.04,0.237,7.21,0.364,3.99
TCATATAGGTAAATGCTACGTGAAAGTCCGATCT,0.931,0.681,0.145,0.726,0.254,0.91,0.924,2.02,3.64,2.58,3.82,2.01,1.39,1.49,0.811,0.667,0.362,0.641,0.913,0.222
TAGCCTAGATCAGATCGGGCCAGTATACGCTATA,-0.847,-1.11,-0.829,-1.18,-1.2,-1.18,0.218,-0.582,-0.499,-0.448,-0.0973,0.607,-0.736,-0.528,-1.3,-0.794,-1.1,-0.901,-1.23,-1.19
GGTGCTAGGTCAACTGATGGTCAGCTAAAGCTCG,4.46,3.2,0.481,2.17,0.109,3.84,3.55,3.81,0.998,2.53,4.51,4.91,-0.202,-0.913,3.45,1.84,0.142,3.25,0.466,4.43
TCTTGTAGATCAAGCAGGTTATGAAAGCCTGAGT,0.147,0.219,-0.495,0.124,-0.429,0.732,-0.162,1.27,2.34,1.89,1.29,0.311,0.244,0.263,-0.854,0.4,0.201,0.334,-0.519,0.176
GGAACGAGGGAATTCGAGTTGATAGCATGGCGAT,-0.4,-0.535,-0.72,-0.978,-1.16,-0.557,0.44,-0.504,-0.356,-0.529,-0.111,-0.244,-0.28,0.0147,-0.611,-0.165,-0.439,-0.36,-0.411,-0.688
GCTAGCAGGCCATTTGGGTCTCTCAATGACGGGC,-0.43,-0.541,-0.417,-0.913,-1.24,-0.217,-0.0162,-0.509,-1.01,-0.9,0.644,0.258,-0.858,-1.65,-0.8,-0.469,-0.68,-0.418,-1.34,0.0129
CCTCGGAGGACAACAGGAGGTCAGCGCTGCCAGA,1.63,2.48,1.84,1.66,-0.537,2.37,0.445,0.734,-0.791,0.307,0.165,0.649,-1.42,-1.72,2.38,2.56,0.451,2.71,0.815,3.27
TCAAATAGGTAAAAGGTGAAAGTCGGTGTGGTAA,2.23,1.93,0.419,2.06,-0.106,5.45,8.26,8.33,8.45,9.13,4.66,4.53,0.779,0.749,2.29,1.91,0.411,3.31,1.82,2.27
ATCTCTAGGTAACAAGTTCAGTGGAAGAGAGGAC,0.589,0.744,0.58,0.666,0.823,1.47,1.7,1.79,0.967,1.71,3.2,3.02,0.956,1.34,1.43,1.66,1.48,1.15,1.39,1.8
GCTTGTAGATCAAAGTTAAGAAAGACTAAGCTAA,-0.479,-0.533,-0.585,-0.487,-0.917,1.18,2.55,4.31,2.13,4.45,0.918,0.871,-0.419,0.433,-0.72,-0.462,-0.397,-0.522,-0.688,-0.479
TCTAGCAGGCCAGAGGTTCACTCAAGAGGTACGG,-0.592,-0.361,-0.519,-0.224,-1.44,0.888,1.43,2.96,2.15,2.98,0.614,-0.232,-1.08,-0.88,-0.59,0.274,-0.691,0.324,-0.904,0.468
CGAACTAGGTCACTGACAGGACAGTGAATAGTAA,3.05,2.26,-0.0136,1.64,-0.225,4.7,7.95,6.65,3.86,6.09,8.19,8.43,0.923,0.583,1.33,1.1,-0.168,1.94,-0.0785,3.9
AGAATTAGGTTATACGTAGATCAGGGAAGAAAGT,0.495,0.704,0.321,0.628,0.596,2.29,2.76,2.95,1.74,2.58,6.81,4.61,1.46,1.36,1.25,0.291,0.914,0.687,0.896,0.776
